The structures appear in SMILES notation. Results filed as inconclusive are left out. A call without a number means that no potency is given here. The source made the active and inactive calls. Unless noted, the call rests on the fitted dose curve; in most records, active means well fitted curve in the direction sought with a large enough effect; inconclusive means small, poorly fitted or top-dose-only effect, or another doubt; inactive means no such curve, though single readings can be large; an effect the other way counts as inactive or inconclusive.

Chain of Alpha-galactosidase (Coffea arabica) (Q42656 whole entry, looked up): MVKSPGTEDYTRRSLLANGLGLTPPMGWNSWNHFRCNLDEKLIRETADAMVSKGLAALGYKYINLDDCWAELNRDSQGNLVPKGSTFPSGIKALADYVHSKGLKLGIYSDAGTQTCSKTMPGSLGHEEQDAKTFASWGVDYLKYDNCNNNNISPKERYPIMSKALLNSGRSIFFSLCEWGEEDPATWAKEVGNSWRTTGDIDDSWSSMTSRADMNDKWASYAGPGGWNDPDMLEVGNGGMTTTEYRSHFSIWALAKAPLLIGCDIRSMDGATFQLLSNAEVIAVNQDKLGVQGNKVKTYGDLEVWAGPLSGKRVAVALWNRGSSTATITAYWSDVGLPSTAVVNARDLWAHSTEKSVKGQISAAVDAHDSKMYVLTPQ

For one assay, the target named is Alpha-galactosidase (Coffea arabica) (UniProt Q42656). Description: Counterscreen for Glucocerebrosidase Inhibitors: qHTS Assay for Coffee Bean alpha-Galactosidase at pH 4.5 (AID 957). Particulars: purified coffee bean alpha-galactosidase, fluorogenic substrate; series mostly up to 76.9 µM. The method, boiled down:
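Coffee bean alpha-galactosidase 2 nM, substrate 4-MU-alpha-Gal 80 uM, pH 4.5 citrate/Tween-20, 20 min RT. Cpd titration 0.7 nM–77 uM. Stop pH 10, fluorescence 365/440 nm; Hill-equation AC50.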
As for `O=c1[nH]c2cc(C(F)(F)F)ccc2n1-c1cc(C(F)(F)F)ccc1O`, the result was inactive.
Take `N#C/C(=C\c1ccc(O)c(O)c1)C(=O)NCCCc1ccccc1`: the molecule was classed as inactive.
Same read-out and setting: the result for `N.N.O=C(O)C1(C(=O)O)CCC1.[Pt]` reads “inactive”; that for `O=C(O)C1CCNCC1`, “inactive”; that for `COc1cc2c(CCNC(C)=O)c[nH]c2cc1Cl`, “inactive”.
Turning to `CN[C@H](CC(=O)O)C(=O)O`, the molecule was called inactive.
The same measure, in the same setting: as for `Ic1ccc(N2CCN(Cc3c[nH]c4ncccc34)CC2)cc1`, the entry is “inactive”; as for `CC[C@H](NC(=O)c1c(C)c(-c2ccccc2)nc2ccccc12)c1ccccc1`, “inactive”.
Take `CSC(=N)N`: the outcome was inactive.
The same measure, in the same setting: as for `N#C/C(=C\c1ccc(O)c(O)c1)C(=O)Nc1ccccc1`, the entry is “inactive”.
On to `O=C(c1cc(O)c(O)c([N+](=O)[O-])c1)c1ccccc1F`, for which the call was inactive.

A further assay shares this target. Description: Counterscreen for Glucocerebrosidase Inhibitors: qHTS Assay for Coffee Bean alpha-Galactosidase at pH 5.9 (AID 998). To be noted: coffee bean alpha-galactosidase enzyme assay; series mostly up to 76.9 µM. The method, boiled down:
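Compounds were titrated from 0.7 nM to 77 uM against green coffee bean alpha-galactosidase (2 nM) using 80 uM fluorogenic 4-methylumbelliferyl substrate. After 20 min at room temperature, reactions were stopped at pH 10 and read by fluorescence.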
As for `O=c1[nH]c2cc(C(F)(F)F)ccc2n1-c1cc(C(F)(F)F)ccc1O`, the molecule was classed as inactive.
Still for that read-out and setting: as for `Nc1ccc(N2C(=O)c3ccccc3C2=O)c(Cl)c1`, the entry is “inactive”.
For `Cn1c(=O)[nH]c2ncn(C)c2c1=O`, the call was inactive.
On the same count and under the same terms, as for `CCN(CC)CCOC(=O)c1cc(Cl)c(N)cc1OC`, the entry is “inactive”.
With `N#C/C(=C\c1ccc(O)c(O)c1)C(=O)NCCCc1ccccc1`, the result was inactive.
Still for that read-out and setting: as for `N.N.O=C(O)C1(C(=O)O)CCC1.[Pt]`, the entry is “inactive”; as for `c1ccc2c(c1)CC(N1CCN(c3cccc4c3OCCO4)CC1)C2`, “inactive”; as for `O=C(O)C1CCNCC1`, “inactive”.
In the case of `CCn1c(=O)[nH]c2cc(Cl)c(Cl)cc21`, the call was inactive.
Consider `N[C@H](C(=O)O)[C@H](O)C(=O)O`, for which the molecule was called inactive.
On the same count and under the same terms, as for `COc1ccc2c(c1)c(CC(=O)O)c(C)n2Cc1ccc(Cl)cc1`, the entry is “inactive”; as for `CCSC(=N)N`, “inactive”.
Same read-out and setting: as for `N#CC(C#N)=C(N)/C(C#N)=C/c1ccc(O)cc1`, the entry is “inactive”; as for `COc1cc2c(CCNC(C)=O)c[nH]c2cc1Cl`, “inactive”; as for `CN[C@H](CC(=O)O)C(=O)O`, “inactive”.
Same read-out and setting: the result for `CNc1cc(NS(=O)(=O)c2ccc(N)cc2)nc(NC)n1` reads “inactive”; that for `CC(C)NC[C@H](O)COc1ccc(CC(N)=O)cc1`, “inactive”; that for `Ic1ccc(N2CCN(Cc3c[nH]c4ncccc34)CC2)cc1`, “inactive”.
`CC[C@H](NC(=O)c1c(C)c(-c2ccccc2)nc2ccccc12)c1ccccc1`: the molecule was classed as inactive.
Still for that read-out and setting: the result for `N=C(N)SCCc1cnc[nH]1` reads “inactive”; that for `COc1ccccc1N1CCN(CCN(C(=O)c2ccc(F)cc2)c2ccccn2)CC1`, “inactive”.
On the same count and under the same terms, as for `C=CC[C@H](N)C(=O)O`, the entry is “inactive”; as for `NOCC(=O)O`, “inactive”; as for `Nc1c(S(=O)(=O)O)cc(Nc2ccc(Nc3nc(Cl)nc(Nc4ccc(S(=O)(=O)O)cc4)n3)c(S(=O)(=O)O)c2)c2c1C(=O)c1ccccc1C2=O`, “inactive”.
Same read-out and setting: as for `CSC(=N)N`, the entry is “inactive”; as for `N#C/C(=C\c1ccc(O)c(O)c1)C(=O)Nc1ccccc1`, “inactive”.
As for `NCCSSCCN`, the call was inactive.
Same read-out and setting: the result for `O=C(c1cc(O)c(O)c([N+](=O)[O-])c1)c1ccccc1F` reads “inactive”.

Tested on in another assay: not listed separately
The experiment in a line: Validation screen for inhibitors of Lassa infection (AID 463096; calls by dose curve). To be noted: Lassa virus infection, cell-based; series mostly up to 46.1 µM.
Regarding `O=c1[nH]c2cc(C(F)(F)F)ccc2n1-c1cc(C(F)(F)F)ccc1O`, the Potency result is “inactive”.
Take `Nc1ccc(N2C(=O)c3ccccc3C2=O)c(Cl)c1`: the Potency entry is “inactive”.
As for `Cn1c(=O)[nH]c2ncn(C)c2c1=O`, the Potency result is “inactive”.
On to `CCN(CC)CCOC(=O)c1cc(Cl)c(N)cc1OC`, for which the Potency entry was “inactive”.
Still for that read-out and setting: as for `N#C/C(=C\c1ccc(O)c(O)c1)C(=O)NCCCc1ccccc1`, the entry is “inactive”.
The same measure, in the same setting: as for `N.N.O=C(O)C1(C(=O)O)CCC1.[Pt]`, the entry is “inactive”; as for `CN1CCC[C@H]1c1cccnc1`, “inactive”.
The same measure, in the same setting: the result for `c1ccc2c(c1)CC(N1CCN(c3cccc4c3OCCO4)CC1)C2` reads “inactive”.
Consider `O=C(O)C1CCNCC1`, for which the Potency result was “inactive”.
On the same count and under the same terms, as for `CCn1c(=O)[nH]c2cc(Cl)c(Cl)cc21`, the entry is “inactive”.
For the molecule `N[C@H](C(=O)O)[C@H](O)C(=O)O`, the Potency result was “inactive”.
Same read-out and setting: the result for `COc1ccc2c(c1)c(CC(=O)O)c(C)n2Cc1ccc(Cl)cc1` reads “inactive”.
Same read-out and setting: as for `CCSC(=N)N`, the entry is “inactive”; as for `N#CC(C#N)=C(N)/C(C#N)=C/c1ccc(O)cc1`, “inactive”.
Still for that read-out and setting: the result for `COc1cc2c(CCNC(C)=O)c[nH]c2cc1Cl` reads “inactive”; that for `CN[C@H](CC(=O)O)C(=O)O`, “inactive”; that for `CNc1cc(NS(=O)(=O)c2ccc(N)cc2)nc(NC)n1`, “inactive”.
For the molecule `CC(C)NC[C@H](O)COc1ccc(CC(N)=O)cc1`, the Potency entry was “inactive”.
For `Ic1ccc(N2CCN(Cc3c[nH]c4ncccc34)CC2)cc1`, the Potency entry is “inactive”.
On the same count and under the same terms, the result for `CC[C@H](NC(=O)c1c(C)c(-c2ccccc2)nc2ccccc12)c1ccccc1` reads “inactive”.
For `N=C(N)SCCc1cnc[nH]1`, the Potency entry was “inactive”.
For `COc1ccccc1N1CCN(CCN(C(=O)c2ccc(F)cc2)c2ccccn2)CC1`, the Potency result was “inactive”.
`C=CC[C@H](N)C(=O)O`: the Potency result was “inactive”.
As for `NOCC(=O)O`, the Potency result is “inactive”.
Still for that read-out and setting: the result for `Nc1c(S(=O)(=O)O)cc(Nc2ccc(Nc3nc(Cl)nc(Nc4ccc(S(=O)(=O)O)cc4)n3)c(S(=O)(=O)O)c2)c2c1C(=O)c1ccccc1C2=O` reads “inactive”.
Turning to `CSC(=N)N`, the Potency entry is “inactive”.
Same read-out and setting: as for `N#C/C(=C\c1ccc(O)c(O)c1)C(=O)Nc1ccccc1`, the entry is “inactive”.
With `NCCSSCCN`, the Potency entry is “inactive”.
Same read-out and setting: the result for `O=C(c1cc(O)c(O)c([N+](=O)[O-])c1)c1ccccc1F` reads “inactive”.

The values above are taken from PubChem BioAssay (NCATS).
